A selection: hits, their analogues and other compounds. The true share with any hit is near 6.7%.
MCF10A rereplic: A quantitative high throughput screen for small molecules that induce DNA re-replication in MCF 10a normal breast cells; actives 2.9% (n = 350,000); MCF 10A DNA re-replication, Hoechst nuclear intensity, 48 h; AID 624296, 2012; Potency, µM (highest dose often 46.1 µM), actives largely listed as activators; note: nearly all actives have a fitted effect of over 50% in size
PINK1 expr mod: A Quantitative High throughput Screen to Identify Chemical Modulators of PINK1 Expression; PINK1 immunofluorescence, high-content cytometry, 24 h; Potency, µM (series often up to 76.6 µM), hits mostly activators; actives 0.2% (n = 410,000); active = well fitted activation curve with a large enough effect; inconclusive = small, poorly fitted or top-dose-only effect; cell line not stated here; note: nearly all actives have a fitted effect of over 65% in size
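Cells are seeded, rested 12 hours, then given compound at five concentrations or DMSO for 24 hours. After fixation, blocking and antibody staining, PINK1 amount and mitochondrial localization are scored; CCCP serves as control.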
KB-3-1 tox: qHTS assay for MDR1-selective chemotherapeutics: Primary screen using the parental adenocarcinoma cell KB-3-1; KB-3-1 viability, CellTiter-Glo ATP luminescence, 72 h; Potency, µM (highest dose often 46.1 µM), usual class: cytotoxic; actives 1.4% (n = 400,000); note: nearly all actives have a fitted effect of over 60% in size
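Parental KB-3-1 viability, qHTS format: 72 h compound exposure, 37 °C; CellTiter-Glo; media-only wells and DMSO plates as controls; concentration-effect fits on corrected data.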
SW480 rerep: A quantitative high throughput screen for small molecules that induce DNA re-replication in SW480 colon adenocarcinoma cells. actives 1.8% (n = 340,000). SW480 DNA re-replication, Hoechst DNA content imaging, 48 h. Potency, µM (doses to about 46.1 µM), usual class: activators; note: nearly all actives have a fitted effect of over 55% in size
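Treated cells incubate 48 hr (37 C, 5% CO2), are stained 40 min with Hoechst, and nuclear fluorescence is enumerated; a rise in nuclei with high DNA signal marks re-replication.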
KB-V1 MDR tox: qHTS assay for MDR1-selective chemotherapeutics: Primary screen using the drug-selected MDR subline cells KB-V1; KB-V1 MDR cells viability, CellTiter-Glo, 72 h; Potency, µM (doses to about 46.1 µM), most hits filed as cytotoxic; actives 3.4% (n = 400,000); AID 1347076, 2019; note: nearly all actives have a fitted effect of over 60% in size
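Compound-treated KB-V1 multidrug-resistant cells, 72 h, 37 degrees C; viability by CellTiter-Glo. Fitted qHTS curves give the values.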
A number is an active result; . = inactive; ? = inconclusive; / = no result given; [ ] = another dose, or the depositor's remark. Unless noted, calls come from the whole dose curve; as a rule, active = well fitted curve in the direction sought with a large enough effect; inconclusive = small, poorly fitted or top-dose-only effect, or another doubt; inactive = no such curve, though single readings can be large; an effect the other way counts as inactive or inconclusive.

SMILES | MCF10A rereplic | PINK1 expr mod | KB-3-1 tox | SW480 rerep | KB-V1 MDR tox
COc1ccc(C(O)(c2ccccc2OC)C(CN2CCOCC2)c2ccccc2)cc1 (stereo not drawn) | . | . | ? | . | 20.6µM
Clc1cccc(Cl)c1/C=C/c1nc2ccccc2[nH]1 | . | . | ? | . | ?
ON=C1C2CC=C(c3ccccc3)C1CCC2 (stereo not drawn) | . | . | . | . | ?
Cc1cc(N2CCN(C(=O)Nc3ccc(F)cc3F)CC2)c2ccccc2n1 | . | . | . | . | .
CC(C)(C)c1ccc(-c2nc(N)nc(N)n2)cc1 | . | . | . | . | .
CCCCNc1c(-c2ccc(OC)c(SC3CCCCC3)c2)nc2cnccn12 | 16.4µM | . | . | ? | .
O=C(CN1CCN(C(C(=O)Nc2ccc(F)cc2)c2ccccc2)CC1)NC1CC1 (stereo not drawn) | . | . | . | . | .
COc1ccc(C(=O)Nc2ccc(Cn3ccnc3)cc2)cc1OC | ? | . | ? | . | ?
O=C(CCc1ccccc1)Nc1cccc([S+](=O)([O-])Nc2ccccc2F)c1 | / | / | . | / | .
C#CC1(O)CCC2C3CCc4cc(O)cc(C)c4C3CCC21C (stereo not drawn) | ? | . | / | . | /
Cc1ccc(NC(=O)/C=C/c2cccs2)c([N+](=O)[O-])c1 | ? | . | ? | 21µM | 5.8µM
COc1ccc(CNC(=S)N/N=C/c2ccc(OC)c(OC)c2)cc1 | . | . | . | . | .
COc1ccc(N=C2NN=C(c3c(C)[nH]c4ccccc34)CS2)cc1 | 18.4µM | ? | ? | ? | .
Cc1nc(SCc2ccc(OCCC(C)C)cc2)n[nH]1 | . | . | . | 23µM | .
O=C(CNC(=O)c1ccccc1Br)N/N=C/c1cc(Br)ccc1O | ? | . | . | 7.3µM | .
CC1(c2ccccc2)CC(C)(C)n2c(O)c(C3=NC(=S)NC3=O)c3cccc1c32 (stereo not drawn) | . | . | ? | . | 12µM
COc1ccc(CSc2nnnn2-c2ccccc2)cc1 | . | . | . | . | .
COc1ccc(-c2n[nH]c3c2CN(C(=O)c2ccc(OC)c(OC)c2)CC3)cc1 | 20.6µM | . | 7.31µM | ? | ?
C=CCn1c(=N)c(C(=O)NCCCOC)cc2c(=O)n3ccccc3nc21 | 2.1µM | . | . | 1.3µM | .
CC(C)NC(=O)c1sc2nc3c(c(-c4cccs4)c2c1N)CN(C)CC3 | . | . | . | . | .
C[C@H]1CNC(=O)c2c(C(=O)N[C@@H](Cc3c[nH]c4ccccc34)C(=O)OC(C)(C)C)ncn21 | / | . | . | / | .
COc1ccccc1[C@@H]1C(c2cccc(C)c2)=NN(c2ccc(Br)cc2)[C@H]1C(=O)N1CCOC1=O | ? | . | . | 21µM | .
CC1=Nc2cc(C(=O)NCC3CCCO3)ccc2Sc2ccc(C)cc21 (stereo not drawn) | 2.06µM | . | ? | 1.03µM | .
COc1ccc(CNC(=O)c2cc(S(=O)(=O)N3CCCCC3)ccc2Cl)cc1OC | . | . | . | ? | .
COc1cccc(S(=O)(=O)NCC(=O)Nc2ccc(C(C)(C)C)cc2)c1 | . | . | . | . | 16.4µM
SMILES | MCF10A rereplic | PINK1 expr mod | KB-3-1 tox | SW480 rerep | KB-V1 MDR tox
N#Cc1c(-c2ccccc2)cc(-c2ccccc2)nc1SCC(O)CS(=O)(=O)Cc1ccccc1 (stereo not drawn) | / | . | . | / | .
COc1cc(/C=C2\SC(=O)NC2=O)ccc1Oc1ccc([N+](=O)[O-])cc1[N+](=O)[O-] | 21µM | . | . | . | .
N#C/C(=C\c1ccc(Cl)s1)C(=O)N1CCN(c2ccccc2)CC1 | ? | . | . | . | .
Cc1c(C(=O)NCc2ccccc2C(F)(F)F)sc(=O)n1Cc1ccc(S(=O)(=O)N(C)C)cc1 | / | . | ? | / | 8.2µM
Cc1ccc2[nH]c3c(c2c1)CCCC3NC(=O)CCl (stereo not drawn) | 20.6µM | . | . | 8.2µM | ?
O=C(CSc1nc(Nc2ccccc2)nc(N2CCOCC2)n1)Nc1ccc(Br)cc1F | 15µM | . | . | ? | .
Clc1cccc(Cl)c1Cn1cnc2c(N3CCCCCC3)ncnc21 | . | / | . | ? | 8.2µM
COc1cc(C(=O)Nc2cc(S(C)(=O)=O)ccc2Cl)ccc1OCC(=O)N1CCOCC1 | ? | . | . | . | .
CCc1ccc(NC(=O)CC2C(=O)N(c3ccc(OC)cc3)C(=O)N2Cc2ccc(OC)cc2)cc1 (stereo not drawn) | / | . | / | / | /
Cc1cccc(NC(=S)NNC(=O)c2ccccc2OC(F)F)c1 | ? | . | ? | . | 16µM
O=C(C=Cc1ccccc1)c1c[nH]c2ccccc2c1=O | 6.51µM | . | 5.17µM | 8.2µM | 7.31µM
CCOc1ccc(S(=O)(=O)NCC(c2ccc3c(c2)OCO3)N2CCN(C)CC2)cc1 (stereo not drawn) | . | . | . | 6.51µM | .
COc1cc(CN(C2CCCCC2C)S(=O)(=O)c2ccc(S(=O)(=O)NC3CC3)cc2)cc(OC)c1OC (stereo not drawn) | . | . | ? | . | .
CCOC(=O)CSc1nc2cc(OC)c(OC)cc2c2nc(-c3ccccc3)nn12 | / | . | . | / | .
Cc1ccc(Cl)cc1N1CCN(CCCNC(=O)c2ccc3nc(N4CCCCC4)sc3c2)CC1 | / | . | ? | / | 16.4µM
COc1ccccc1NC(=O)CCn1cnc2ccccc2c1=O | / | . | / | / | /
COC(=O)c1ccccc1NC(=O)Cn1c(=O)n(Cc2ccc(C(=O)NCc3ccc4c(c3)OCO4)cc2)c(=O)c2ccccc21 | / | . | . | / | .
CN(C(=O)C(C)(C)C)[C@H]1C[C@H]2c3[nH]c4ccccc4c3CCN2C(=O)[C@H]1CO | / | . | . | / | .
c1ccc(COc2cccc(CN3CCN(c4ccccn4)CC3)c2)cc1 | ? | . | . | ? | 18.4µM
COc1ccc(C(=S)N2CCN(c3ccccc3C)CC2)cc1OC | ? | . | . | ? | ?
O=[N+]([O-])c1ccc2nc(Cl)nc(-c3ccccc3)c2c1 | . | . | . | . | .
Cc1ccc(C)c(C(=O)c2c(N)c(-c3nc(-c4ccc5c(c4)OCO5)cs3)c3ccccn23)c1 | / | . | . | / | .
N=c1c(C(=O)NCc2ccccc2)cc2c(=O)n3ccccc3nc2n1CCCN1CCOCC1 | 3.66µM | . | ? | 9.2µM | .
O=C(c1ccccc1F)N1CCN(c2ccc([N+](=O)[O-])c(NCc3cccnc3)c2)CC1 | . | . | . | . | .
O=C(NCCc1nnc2n1CCN(CC1CC=CCC1)CC2)c1ccc(F)cc1 (stereo not drawn) | / | . | / | / | /
SMILES | MCF10A rereplic | PINK1 expr mod | KB-3-1 tox | SW480 rerep | KB-V1 MDR tox
COC(=O)c1ccc(NC(=O)CCc2c(C)nn(-c3ccc(N4CCOCC4)nn3)c2C)cc1 | / | . | . | / | .
Cc1ccc(C)c(N2CCN(C(=O)CCCN3C(=S)NC(C)(C)CC3C)CC2)c1 (stereo not drawn) | . | . | 20.6µM | . | ?
COC(=O)[C@]1(C)N[C@H](CN(C)S(=O)(=O)c2ccc(C)cc2)[C@@H]2C(=O)N(Cc3ccccc3)C(=O)[C@@H]21 | . | . | . | . | .
O=C1OC(/C(=C\Nc2cc(Cl)ccc2O)[N+](=O)[O-])c2ccccc21 (stereo not drawn) | 15µM | . | . | ? | .
CCCc1cc(NCCCCO)n2c(nc3ccccc32)c1C#N | . | . | . | . | 23µM
CC1(C)C(C=C(Cl)Cl)C1C(=O)N(Cc1ccccc1Cl)C1CCS(=O)(=O)C1 (stereo not drawn) | . | . | . | . | 15µM

Screening results as filed in PubChem.
